The term Inhibition denotes the share of the control response that was lost under treatment. Low values mean a weak effect, high ones a strong effect.

Type in all cases: functional
Experiment [1] relates to Plasmodium falciparum. The experiment is described as follows: GSK_TCMDC: Inhibition of Plasmodium falciparum 3D7 in whole red blood cells, using parasite LDH activity as an index of growth. Test compounds present at 2uM.
For experiment [2], the system named is Plasmodium falciparum. The experiment can be described thus: GSK_TCMDC: Inhibition of Plasmodium falciparum Dd2 in whole red blood cells, using parasite LDH activity as an index of growth. Test compounds present at 2uM.
Experiment [3] has as its system HepG2. The experiment can be described thus: GSK_TCMDC: Percent inhibition of human HepG2 cell line. Test compounds present at 10uM.

Regarding `CN(C(=O)c1cc2c(-c3cncnc3)cccc2[nH]1)c1ccccc1`, the figures for the Inhibition in experiment [1], in experiment [2] and in experiment [3] were 92%, 99% and 1%, respectively.
For `COc1ccc2c(=NN=C(C)c3ccccn3)cc(C)[nH]c2c1`, in that order: 100%, 51% and 33%.
For `O=C(c1cc(-c2cccs2)n[nH]1)N1CCN(S(=O)(=O)c2ccc(Cl)s2)CC1` the same measures were 84%, 80% and 20%.
For `CC(C)NCc1cccc(-c2cccc(NC(=O)c3ccc(C#N)cc3)c2)c1.O=C(O)C(F)(F)F`, in that order: 97%, 20% and 18%.
Consider `CS(=O)(=O)O.FC(F)(F)COc1ccc2ccccc2c1CNCCCCCCNCc1c(OCC(F)(F)F)ccc2ccccc12`, for which the Inhibition was 100% in experiment [1], 95% in experiment [2] and 99% in experiment [3].
For `COc1ccc(N2CCN(CCCOc3ccc(NC(=O)c4cc(Cl)cc(Cl)c4)cc3)CC2)c(OC)c1` the same measures were 100%, 41% and 38%.
In the case of `CCCc1cc(C(=O)N[C@@H](Cc2ccccc2)[C@H](O)CNC2CCOCC2)c(F)c(N2CCCCS2(=O)=O)c1`, the values for the Inhibition in experiment [1], in experiment [2] and in experiment [3] were 97%, 97% and 0%, respectively.
As for `Cc1ccc(-c2cc(C(=O)Nc3ccc(S(=O)(=O)N4CC(C)OC(C)C4)cc3)[nH]n2)c(O)c1` (centres undefined), the values for the Inhibition in experiment [1], in experiment [2] and in experiment [3] were 91%, 98% and 16%, respectively.
With `CCCCc1ccc(-c2ccc(-c3c(C)[nH]c(C)c(Br)c3=O)cn2)cc1.Cl`, the Inhibition amounted to 98% in experiment [1], 96% in experiment [2] and 0% in experiment [3].
For `CC(C)NCc1cccc(-c2ccc(NS(=O)(=O)c3cccc4cccnc34)cc2)c1.O=C(O)C(F)(F)F` the same measures were 90%, 10% and 21%.
On to `COc1ccc(NC(=O)[C@H](Cc2ccccc2)Nc2cc(C)nc(NCCc3ccccn3)n2)cc1.O=C(O)C(F)(F)F`, for which the Inhibition in experiment [1] amounted to 99%; in experiment [2], 39%; in experiment [3] it was 0%.
For `O=C(CCC1CCCCC1)NCCNc1cccc2ccccc12` the same measures were 90%, 57% and 7%.
For `CCOc1c(CNCCCNc2cc(=O)c3ccccc3[nH]2)cc(I)cc1C(C)(C)C.Cl`, in that order: 100%, 89% and 17%.
For `Cc1ccc2nc(C)cc(NC(=O)Nc3ccc(N(C)C)cc3)c2c1` the same measures were 100%, 41% and 12%.
In the case of `CN1CCN(CC(=O)Nc2ccc(-c3ccc(-c4nc5ccccc5[nH]4)s3)cc2)CC1`, the Inhibition in experiment [1] was 100%; in experiment [2] it was 49%; in experiment [3] it was 12%.
`CCCCc1cc(O)c2c(c1)OC(C)(C)C=C2C1=CCN(Cc2ccccc2)CC1`: the values for the Inhibition in experiment [1], in experiment [2] and in experiment [3] were 98%, 3% and 9%, respectively.
For the molecule `O=C(/C=C/c1ccc(Cl)cc1)NCCCCCN1CCN(C(=O)Nc2ccc(Cl)c(C(F)(F)F)c2)CC1`, the Inhibition was determined as 94% in experiment [1], 5% in experiment [2] and 18% in experiment [3].
For `Br.CCCC1N=C(N)N=C(N)N1c1ccc(C)c(C)c1` (centres undefined) the same measures were 95%, 0% and 7%.
For `CCN1CCN(CCCNc2ccnc3cc(Cl)ccc23)CC1.Cl` the same measures were 100%, 77% and 7%.
With `COc1c(C2CCN(CCCCNC(=O)C=Cc3cc4cc(Cl)ccc4o3)CC2)ccc2c1CCCC2`, the Inhibition is given as 87% in experiment [1], 19% in experiment [2] and 33% in experiment [3].
For `COc1ccc(S(=O)(=O)NCCC2CCN(CCCCCNC(=O)C=Cc3ccc(Cl)c(Cl)c3)CC2)cc1` the same measures were 87%, 0% and 36%.
Consider `CCN(CCO)Cc1ccc(-c2ccc(NS(=O)(=O)c3cccc4cccnc34)cc2)cc1.O=C(O)C(F)(F)F`, for which the values for the Inhibition in experiment [1], in experiment [2] and in experiment [3] were 92%, 16% and 25%, respectively.
As for `CC1CN(S(=O)(=O)c2ccc(NC(=O)c3cc(-c4ccccc4O)n[nH]3)cc2)CC(C)O1` (centres undefined), the Inhibition is on record as 97% in experiment [1], 93% in experiment [2] and 21% in experiment [3].
For `CC(CCCCCC(=O)Nc1ccc(CC(C)NCCc2cccc(Cl)c2)cc1)NCCc1cccc(Cl)c1` (centres undefined) the same measures were 91%, 37% and 99%.
For `NC(=O)C1CCN(Cc2ccc(-c3ccc(-c4nc5cc(C(F)(F)F)ccc5[nH]4)cc3)cc2)CC1.O=C(O)C(F)(F)F`, the Inhibition was 100% in experiment [1], 90% in experiment [2] and 25% in experiment [3].
For `Cc1ccccc1C1CCN(C2CCC(NC(=O)c3ccc(-c4cccs4)s3)CC2)CC1` (centres undefined), in that order: 100%, 54% and 58%.
For `O=C(Nc1ccc(-c2ccc(-c3nc4cc(C(F)(F)F)ccc4[nH]3)s2)cc1)c1ccoc1`, in that order: 94%, 54% and 9%.
For `CCCCc1ccccc1NS(=O)(=O)c1ccc(OC)c(N2CCNCC2)c1.Cl`, in that order: 91%, 2% and 6%.

The values above are taken from ChEMBL document CHEMBL1157539, “Thousands of chemical starting points for antimalarial lead identification” (Nature, 2010).
